Article PMC7819943, “Rice protein-binding microarrays: a tool to detect cis-acting elements near promoter regions in rice”
In all, about 39,000 sequences were measured (“fluorescence intensity (a.u.)”: median about 4,300, highest 2% from about 39,000 on). The full list was thinned out, with the highest values kept by preference.

Biological target: T1, OsSMF1 (Oryza sativa, UniProt Q6ZLB0 1-436)
T1 sequence: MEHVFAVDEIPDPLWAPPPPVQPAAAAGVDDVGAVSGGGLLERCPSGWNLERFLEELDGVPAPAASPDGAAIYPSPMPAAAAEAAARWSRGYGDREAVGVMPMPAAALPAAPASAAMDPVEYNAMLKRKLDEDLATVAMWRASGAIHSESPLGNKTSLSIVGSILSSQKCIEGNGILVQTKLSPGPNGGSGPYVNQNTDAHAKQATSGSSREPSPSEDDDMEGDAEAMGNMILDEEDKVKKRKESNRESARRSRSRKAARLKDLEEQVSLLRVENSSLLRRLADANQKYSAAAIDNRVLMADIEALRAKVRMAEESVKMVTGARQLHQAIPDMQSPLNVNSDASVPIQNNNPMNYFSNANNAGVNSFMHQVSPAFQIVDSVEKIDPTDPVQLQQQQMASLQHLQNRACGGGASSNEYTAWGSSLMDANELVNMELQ
Experiment: protein-binding microarray (RPBM); PBS, 2% BSA, 51.3 ng/ul salmon testes DNA, 50 uM zinc acetate, 200 nM TF, 25 C, 1 h; high values mean tight binding
Conditions: protein: recombinant; tags: N-terminal polyhistidine and DsRed monomer fusion (pET32a); chain copies: 2; label: CyDye5-dUTP incorporated in the synthesized complementary strand; 3' TTTTT single-stranded linker to array surface; dsDNA, one strand shown
Method in brief: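 An Axon 4000B scanner gave the binding signal as per-feature fluorescence intensity in arbitrary units. This followed washing of a custom Agilent array that had been incubated for 1 h at 25 °C with 200 nM protein in PBS, 2% BSA, salmon testes DNA and 50 µM zinc acetate. The proteins were transcription factors fused at the N-terminus to polyhistidine and DsRed, expressed in E. coli BL21-CodonPlus and purified on Ni–NTA.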

Row | Sequence | binding signal
1 | CGCCGCCTCCGCCTCCGCCTCCGCTGCTCGCCGACCGGAGCGGAGTCACCTAGTGCAG | 4680 fluorescence intensity (a.u.)
2 | GGCTGCTCATTGTCGTCTCATCTGGGCTTTTCAATGGGCTCGGAGTCACCTAGTGCAG | 53700 fluorescence intensity (a.u.)
3 | AGTAGCAAAACCTGTTTGTAGAGGAAATTATTATAGTGTTCGGAGTCACCTAGTGCAG | 53700 fluorescence intensity (a.u.)
4 | AGATCGACCAATGATACACACACAGCATATGAATCCTTTCCGGAGTCACCTAGTGCAG | 41400 fluorescence intensity (a.u.)
5 | GTTGTCAGTTGGATAGAACCAGTCCAGGAACGTGTGGCCCCGGAGTCACCTAGTGCAG | 3240 fluorescence intensity (a.u.)
6 | AATTGATCTTCAGAGCCCACGTAGGTATTAGACTTTCCTACGGAGTCACCTAGTGCAG | 6290 fluorescence intensity (a.u.)
7 | TTACGATCACCGAAAAGTGGTAGCGTACGTGTTGAGTGTGCGGAGTCACCTAGTGCAG | 4140 fluorescence intensity (a.u.)
8 | CCGCCTCGCCGCGTGCCTCTGGAACAATCTGGCGCTGCCGCGGAGTCACCTAGTGCAG | 3700 fluorescence intensity (a.u.)
9 | CCACGCGGACACTGACACGTCATCATCGTGTTCGTTTCCTCGGAGTCACCTAGTGCAG | 39300 fluorescence intensity (a.u.)
10 | ACTTATGATATGAAACGGAGAGAGTAGTAGATAAGATTTTCGGAGTCACCTAGTGCAG | 28400 fluorescence intensity (a.u.)
11 | GGAGTGGCGGGGTTGCGGCATTGGGAGCTGACGTGGCCGCCGGAGTCACCTAGTGCAG | 25400 fluorescence intensity (a.u.)
12 | CGTATATGTATATATACATACTTTATACACATATATATACCGGAGTCACCTAGTGCAG | 3360 fluorescence intensity (a.u.)
13 | TTAATACGTATGAATATATAAAGTTTATATATGCATGTACCGGAGTCACCTAGTGCAG | 63000 fluorescence intensity (a.u.)
14 | CCAAACCCCACGCACGCCGCGTCGCCGCCTCCTCCTCTCCCGGAGTCACCTAGTGCAG | 3670 fluorescence intensity (a.u.)
15 | TCTTTCTGCACTTTCTCTGAACGTGGATAAGACATAACCGCGGAGTCACCTAGTGCAG | 8130 fluorescence intensity (a.u.)
16 | TGTATGTCGGGTTGTCGATGATCAAGCCAGTGACACGCTTCGGAGTCACCTAGTGCAG | 4000 fluorescence intensity (a.u.)
17 | TCTTGCCTTCTTGCCCTCCACACTGTCCACGTCTCTCCAACGGAGTCACCTAGTGCAG | 4650 fluorescence intensity (a.u.)
18 | GATGGCGGTTTTGCTGATGTGGCGTTGACGTGCCGACCCGCGGAGTCACCTAGTGCAG | 13200 fluorescence intensity (a.u.)
19 | CGCGACACGACACGACACGACACGACGGCACGAGCCCACCCGGAGTCACCTAGTGCAG | 4540 fluorescence intensity (a.u.)
20 | ATCTTCTTCTTCATCGCTGTGCAGCTACACACTCTCACTGCGGAGTCACCTAGTGCAG | 3180 fluorescence intensity (a.u.)
21 | TGCGGACTACGTCAAGCTGACGTCATCTCCGACCCGACCTCGGAGTCACCTAGTGCAG | 54000 fluorescence intensity (a.u.)
22 | TCGCTCGCTCGCCTGCCAAATCTGCATTGGTGCTAGGAGGCGGAGTCACCTAGTGCAG | 3730 fluorescence intensity (a.u.)
23 | TTTGAAACCCCTCCTCCTCCTCCTTCCCCAACACACAATCCGGAGTCACCTAGTGCAG | 3250 fluorescence intensity (a.u.)
24 | ACACGTGGGACCCACGTGGGTCCCATGCTGACTCAGCTGCCGGAGTCACCTAGTGCAG | 28100 fluorescence intensity (a.u.)
25 | CCGTTAGCCTCCAACGATCCAAACCGCCTCGTCATAAATACGGAGTCACCTAGTGCAG | 3460 fluorescence intensity (a.u.)
26 | TGCAGGGGCGCAGCACGGGAGGGTGCTTGACGCATACAAGCGGAGTCACCTAGTGCAG | 4030 fluorescence intensity (a.u.)
27 | GCAGTTTGTCTCATGTGCTGCTGACTAGATATTGATCATACGGAGTCACCTAGTGCAG | 11400 fluorescence intensity (a.u.)

Row | Sequence | binding signal
28 | AAAATTTAATACGACGAATGTTCAAACGGTGCAAGCAAAACGGAGTCACCTAGTGCAG | 45000 fluorescence intensity (a.u.)
29 | TCCAAATCCTATGAAATTCCTATGGAAATCCACGTTGCATCGGAGTCACCTAGTGCAG | 7670 fluorescence intensity (a.u.)
30 | CGCGGTCGACCCACCGTCTGCCACGTCAGCTTGCTGCCCACGGAGTCACCTAGTGCAG | 25600 fluorescence intensity (a.u.)
31 | GAGAATGATGTATGCACGCAGATGACATGGTATGATGAACCGGAGTCACCTAGTGCAG | 4370 fluorescence intensity (a.u.)
32 | CTCCTTCCATTTGTACCCACGTCTGCTGTCCATTGACCGGCGGAGTCACCTAGTGCAG | 6910 fluorescence intensity (a.u.)
33 | ATAAATACCAGCTTTCCAACCATCACTTATTCACTTGCCCCGGAGTCACCTAGTGCAG | 3740 fluorescence intensity (a.u.)
34 | GAGCCTTACCGGCTCAGACTTGGCATGACGTGGACGTACACGGAGTCACCTAGTGCAG | 22500 fluorescence intensity (a.u.)
35 | TTACATACTGTATCATACTGACGTCAACGTATAATATTCCCGGAGTCACCTAGTGCAG | 8340 fluorescence intensity (a.u.)
36 | CCATCGAATCCGGTTCGCGCGCAAGCAAAATCAGCAGCGTCGGAGTCACCTAGTGCAG | 3830 fluorescence intensity (a.u.)
37 | CTGGACAGGAAGCAAAGCTCCTGACACGCCCAGCCGTCCCCGGAGTCACCTAGTGCAG | 3220 fluorescence intensity (a.u.)
38 | CACACATTCGCACCGCCGACGCCGAACAGAACAACAACAACGGAGTCACCTAGTGCAG | 64700 fluorescence intensity (a.u.)
39 | CCATCGCCGCCGCCCTCTTCTTCTTCTTCTTGCGAAGCAACGGAGTCACCTAGTGCAG | 19100 fluorescence intensity (a.u.)
40 | TGCTTCTGATACTCACGTATATTTCATACACACGTGAATGCGGAGTCACCTAGTGCAG | 3210 fluorescence intensity (a.u.)
41 | TCATTTCTAATGTAAATTATCTTTTGCGTAAGTAATTTCTCGGAGTCACCTAGTGCAG | 3230 fluorescence intensity (a.u.)
42 | TTAGATGAAACCACGATTTGTCAAAATGCATCCAAAACTTCGGAGTCACCTAGTGCAG | 43100 fluorescence intensity (a.u.)
43 | TACTTTAAATGTGTGTCCGTATATCCGATGTGACACGCCACGGAGTCACCTAGTGCAG | 3870 fluorescence intensity (a.u.)
44 | CGACGCGGCGGCGAAAAGTCGGCGAACTGCGGCGAGGTGGCGGAGTCACCTAGTGCAG | 30100 fluorescence intensity (a.u.)
45 | TGGGCGAGGAAGATATGAGTGTGAAAGGATGGAGGGCCCACGGAGTCACCTAGTGCAG | 32900 fluorescence intensity (a.u.)
46 | TCCATGGCGCCACACGTCACCACCTTCTCACACCCTCGTCCGGAGTCACCTAGTGCAG | 18400 fluorescence intensity (a.u.)
47 | GACTTAACTTTAGTCCCTGTATTTAGACACTAATTTAGAGCGGAGTCACCTAGTGCAG | 65500 fluorescence intensity (a.u.)
48 | GGAACATGTATGCACCGAACCTGGTGCATGTCCACGTTCACGGAGTCACCTAGTGCAG | 3740 fluorescence intensity (a.u.)
49 | TTCAAGTCCACATGGTGCTGACGTGAAACTGTCACATACACGGAGTCACCTAGTGCAG | 7250 fluorescence intensity (a.u.)
50 | TACTTAAGTGCCAAGTGTCAAAGTGTGTGTGGTTTTCTGCCGGAGTCACCTAGTGCAG | 4130 fluorescence intensity (a.u.)
51 | AAATACGGAGAGAAGAAGGCTCACTAAGCGCGCTTACTATCGGAGTCACCTAGTGCAG | 42500 fluorescence intensity (a.u.)
52 | ACTGCTCACGCCTTAACTGCGCGTCTTAAGGTGGCGTGGCCGGAGTCACCTAGTGCAG | 4310 fluorescence intensity (a.u.)
53 | ATGCACTTCCTGTCACGGTCCGGCCCATCCTAGCTGCCGGCGGAGTCACCTAGTGCAG | 3290 fluorescence intensity (a.u.)
54 | GACGTGGTAAGTTAACTTGGTTAAAATGTGCTGACGTGGTCGGAGTCACCTAGTGCAG | 24700 fluorescence intensity (a.u.)
